4 compounds from PubChem BioAssay can be followed below.

Records with an inconclusive call do not appear. Activity calls are given as the source filed them.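 The calls were made as follows, unless noted: active = inhibition above the screen-wide mean plus 3 SD, about 51%; inactive = the rest.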

Assay [1] in a line: rapamycin-like changes in RPL19A-GFP expression – cell-based, S. cerevisiae, multiplex flow cytometry, primary screen (AID 1862; in the data active = percent of DMSO control GFP below about 86%;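 also: lower values mimic rapamycin by blocking the RPL19A rise seen in DMSO cells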). As to conditions: S. cerevisiae RPL19A-GFP strain, flow cytometry fluorescence, 3 h; at 10 µM; stronger effect = lower value.
A short description of assay [2]: TOR pathway GLN3 branch reporter MEP2-GFP changes – S. cerevisiae, multiplex flow cytometry, primary screen (AID 1867;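 active = GFP response, as percent of the DMSO control, above the screen-wide mean plus 3 SD, about 139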;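 also: median GFP channel fluorescence of barcode-gated MEP2-GFP cells measured by flow cytometry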). As to conditions: S. cerevisiae MEP2-GFP strain, 3 h, at 10 µM, stronger effect = higher value, 100% means same as DMSO wells.
Assay [3] can be described thus: TOR pathway RTG branch CIT2 reporter changes – S. cerevisiae, GFP fusion, multiplex flow cytometry, primary screen (AID 1870;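 active = percent response above a set limit, the screen-wide mean plus 3 SD, cut at about 130% in these data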;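 also: barcoded CIT2-GFP strain pooled with four other GFP strains with rapamycin as positive control; median GFP fluorescence per well over plate mean of DMSO wells so 100% = DMSO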). As to conditions: S. cerevisiae CIT2-GFP expression, 3 h, at 10 µM, stronger effect = higher value.
The nature of assay [4]: TOR pathway LAP4-GFP level changes – S. cerevisiae, multiplex flow cytometry, primary screen (AID 1873;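 active = GFP signal, as percent of the solvent control, above the screen mean plus 3 SD, about 149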). As to conditions: S. cerevisiae LAP4-GFP expression, 3 h, at 10 µM, stronger effect = higher value.
Assay [5] can be described thus: yeast AGP1-GFP level changes, GLN3 branch – cell-based, multiplex flow cytometry, S. cerevisiae, primary screen (AID 1887;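 active = GFP signal above the screen-wide mean plus 3 SD, that is over about 124.5% of the solvent control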;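 also: AGP1-GFP fusion strain of S. cerevisiae within a five-strain barcoded multiplex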). As to conditions: 3 h, at 10 µM, stronger effect = higher value.
A short description of assay [6]: reduced mouse 2C T cell binding to pMHC/ICAM-1 vesicles – MLPCN validation set, flow cytometry, LFA-1/ICAM-1 modulator project, pilot screen (AID 2523;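 active = response below a set limit, under 55% cells CD8-positive and vesicle-bound, and CD8 cells' 90th-percentile brightness under 279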;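 as to vesicle binding response: mean PE anti-B7-1 fluorescence of CD8+ cells relative to row control; 100% = QL9-loaded vesicles with DMSO vehicle in the same plate row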). As to conditions: 2C mouse CD8+ T cells, at 7 µM, stronger effect = lower value; double positive events: measured here: CD8+/vesicle+ event percentage.
Assay [7] has as its target Integrin beta-1 (Homo sapiens) + Integrin alpha-4 (Homo sapiens) (UniProt P13612+P05556). Description: alpha4beta1 integrin LIBS antibody binding reduction – U937 cells, HUTS-21 mAb, flow cytometry, validation set, VLA-4 allosteric modulator project, pilot screen (AID 2674;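 active = inhibition above 50%, about 3 SD of the validation set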;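 also: antibody binding induced by the VLA-4 ligand LDV present at three times its Kd; 0% = LDV ligand with antibody and no compound and 100% = antibody without LDV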). Particulars: HUTS-21 LIBS mAb binding, at 6.7 µM, stronger effect = higher value, binding induced by LDV ligand.

A short description of assay [8]: calorie-restriction mimetic ROS inhibitors, yeast – validation compound set, pilot screen (AID 2706;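 active = superoxide response below 65% of plate, a cut near 3 SD across the whole screen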;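 also: yeast exposed to compound for one week at 30 degrees C before staining; 100% = mean of all compound wells on the same plate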). Particulars: S. cerevisiae aging, superoxide DHE fluorescence; at 10 µM; stronger effect = lower value.
The target in assay [9] is Beta-adrenergic receptor kinase 1 (Homo sapiens) (UniProt P25098). Description: GRK2 binders displacing RNA aptamer, biochemical, validation, human GRK2, bead flow cytometry (AID 488806;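 active = aptamer binding inhibition above 30%, about 3 SD of noise from non-fluorescent compounds; inactive = inhibition at or below 30%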). As to conditions: bead-bound GRK2, FAM-aptamer displacement, at 10 µM, stronger effect = higher value.
Assay [10] has as its target Beta-2 adrenergic receptor (Homo sapiens) (UniProt P07550). Nature of the assay: agonist-induced loss of surface beta2AR – cell-based, FAP fluorogen, flow cytometry, validation set, pilot screen (AID 504459;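 active = percent response above 42, roughly 3 SD of non-fluorescent test compounds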;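 also: agonist-driven loss of surface beta2AR via internalization measured by FAP dye flow cytometry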). Particulars: Am2.2-beta2AR cells, at 10 µM, stronger effect = higher value.
For assay [11], the target named is AP-2 complex subunit beta (Homo sapiens) (UniProt P63010). Nature of the assay: beta-arrestin/AP2 interaction blockers – biochemical, validation set, GST-AP2 beads, flow cytometry, pilot screen (AID 504541;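 active = inhibition above 54%, about 3 SD of non-fluorescent compounds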;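 also: AP2 carries R879A mutation and is captured from E. coli lysate; bead-bound FITC arrestin peptide fluorescence measuring arrestin peptide binding to AP2; 0% = DMSO wells and 100% = excess unlabeled arrestin peptide control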). Particulars: FITC arrestin peptide, at 10 µM, stronger effect = higher value, AP2 beta2 appendage fragment, R879A mutant.
A short description of assay [12]: cytosolic pH regulators acting via V-ATPase – S. cerevisiae, pHLuorin, HTS validation (AID 504600; in the data active = response above about 15%;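 also: plate controls were DMSO for no effect and reference compound for full effect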). Particulars: V-ATPase proton transport, at 10 µM, stronger effect = higher value.
The subject of assay [13] is anti-desmoglein-3 scFv antibody binding to human DSG3. Description: blockers of pathogenic pemphigus antibody–desmoglein-3 binding – biochemical, validation compound set, bead-based, flow cytometry, pilot screen (AID 588368;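 active = binding below the plate cutoff, the plate median minus 3 SD, with a reading above zero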;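 also: signal is the median channel fluorescence of bead-bound GFP antibody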). Particulars: Protein G beads, DSG3-Fc, scFv-GFP binding, at 10 µM, stronger effect = lower value.
Assay [14] can be described thus: Nile Red efflux blockade in pump-expressing yeast – validation compound set, multiplex, phenotypic, pilot screen (AID 588506;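 active = efflux inhibition above 0.42, the validation set average plus 4 SD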;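 also: Nile Red retained in cells so higher fluorescence means more efflux inhibition; 0 = negative control wells and 1 = enniatin B 25 µM full block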). Particulars: S. cerevisiae pump-expressing triplex, Nile Red efflux flow cytometry; at 10 µM; stronger effect = higher value; the pumps come from Candida albicans.
Assay [15] has as its target ATP-binding cassette sub-family B member 6 (Homo sapiens) (UniProt Q9NP58). Nature of the assay: blockers of ABCB6-driven porphyrin uptake – K562-ABCB6 cells, flow cytometry, validation set, pilot screen (AID 588550).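 Also: 0% = DMSO wells and 100% = benzethonium chloride 70 µM positive control.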 Particulars: K562-ABCB6 porphyrin accumulation, 1 h, at 10 µM, stronger effect = higher value.
Assay [16] is described as follows: AML differentiation inducers, ER-HoxA9 marrow cells – cell-based, GFP/MAC1 double positive, flow cytometry, validation set, primary screen (AID 588685;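 active = differentiation response of at least 50%, scaled between solvent and reference control, from cells with both markers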;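 also: compound exposure lasts four days before antibody staining and flow analysis; 0% = DMSO wells and 100% = 5 µM fulvestrant positive control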). As to conditions: stronger effect = higher value, normalized: vehicle 0, fulvestrant 100.

ATP-binding cassette sub-family B member 6 (Homo sapiens), sequence (Q9NP58 whole entry, looked up): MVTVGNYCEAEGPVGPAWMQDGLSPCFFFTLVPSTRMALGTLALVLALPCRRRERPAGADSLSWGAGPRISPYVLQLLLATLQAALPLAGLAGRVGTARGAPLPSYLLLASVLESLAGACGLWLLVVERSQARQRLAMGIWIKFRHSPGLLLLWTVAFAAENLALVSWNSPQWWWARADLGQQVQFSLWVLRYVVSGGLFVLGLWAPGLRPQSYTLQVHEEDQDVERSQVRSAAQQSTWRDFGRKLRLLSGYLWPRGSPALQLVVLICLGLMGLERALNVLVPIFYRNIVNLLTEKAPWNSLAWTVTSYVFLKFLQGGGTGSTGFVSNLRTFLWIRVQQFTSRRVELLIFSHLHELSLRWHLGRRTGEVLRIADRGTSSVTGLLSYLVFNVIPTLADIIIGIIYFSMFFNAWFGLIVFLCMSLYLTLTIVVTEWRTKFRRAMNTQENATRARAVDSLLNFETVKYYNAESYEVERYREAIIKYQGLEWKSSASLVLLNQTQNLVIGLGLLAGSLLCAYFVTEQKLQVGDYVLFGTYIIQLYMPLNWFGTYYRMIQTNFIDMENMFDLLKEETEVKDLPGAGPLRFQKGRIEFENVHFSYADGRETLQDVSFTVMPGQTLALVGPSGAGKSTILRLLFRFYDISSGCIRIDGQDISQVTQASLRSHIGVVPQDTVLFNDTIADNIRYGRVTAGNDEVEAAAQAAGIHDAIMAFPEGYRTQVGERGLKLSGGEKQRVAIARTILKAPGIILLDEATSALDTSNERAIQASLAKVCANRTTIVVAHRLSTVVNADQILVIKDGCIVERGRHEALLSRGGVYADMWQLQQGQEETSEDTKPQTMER
Beta-adrenergic receptor kinase 1 (Homo sapiens), sequence (P25098 whole entry, looked up): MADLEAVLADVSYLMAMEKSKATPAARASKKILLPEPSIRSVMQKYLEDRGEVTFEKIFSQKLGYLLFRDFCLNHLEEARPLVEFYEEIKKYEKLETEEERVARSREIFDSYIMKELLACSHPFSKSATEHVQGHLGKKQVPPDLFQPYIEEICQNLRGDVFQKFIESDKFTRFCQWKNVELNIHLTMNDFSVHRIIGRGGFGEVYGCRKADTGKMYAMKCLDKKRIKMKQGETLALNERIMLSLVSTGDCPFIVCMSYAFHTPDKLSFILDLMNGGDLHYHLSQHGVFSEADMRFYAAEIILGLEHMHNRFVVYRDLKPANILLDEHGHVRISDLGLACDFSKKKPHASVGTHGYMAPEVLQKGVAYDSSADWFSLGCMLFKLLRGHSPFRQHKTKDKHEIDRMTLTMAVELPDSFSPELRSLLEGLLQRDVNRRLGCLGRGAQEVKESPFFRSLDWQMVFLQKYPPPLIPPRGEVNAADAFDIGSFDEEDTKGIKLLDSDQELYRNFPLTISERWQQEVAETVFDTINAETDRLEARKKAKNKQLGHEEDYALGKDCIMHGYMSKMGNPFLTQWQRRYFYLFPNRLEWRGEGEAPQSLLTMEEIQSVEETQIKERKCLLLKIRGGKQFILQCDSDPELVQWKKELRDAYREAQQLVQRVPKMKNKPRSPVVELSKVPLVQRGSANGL
AP-2 complex subunit beta (Homo sapiens), sequence (P63010 whole entry, looked up, the tested form may be a part, one chain of several): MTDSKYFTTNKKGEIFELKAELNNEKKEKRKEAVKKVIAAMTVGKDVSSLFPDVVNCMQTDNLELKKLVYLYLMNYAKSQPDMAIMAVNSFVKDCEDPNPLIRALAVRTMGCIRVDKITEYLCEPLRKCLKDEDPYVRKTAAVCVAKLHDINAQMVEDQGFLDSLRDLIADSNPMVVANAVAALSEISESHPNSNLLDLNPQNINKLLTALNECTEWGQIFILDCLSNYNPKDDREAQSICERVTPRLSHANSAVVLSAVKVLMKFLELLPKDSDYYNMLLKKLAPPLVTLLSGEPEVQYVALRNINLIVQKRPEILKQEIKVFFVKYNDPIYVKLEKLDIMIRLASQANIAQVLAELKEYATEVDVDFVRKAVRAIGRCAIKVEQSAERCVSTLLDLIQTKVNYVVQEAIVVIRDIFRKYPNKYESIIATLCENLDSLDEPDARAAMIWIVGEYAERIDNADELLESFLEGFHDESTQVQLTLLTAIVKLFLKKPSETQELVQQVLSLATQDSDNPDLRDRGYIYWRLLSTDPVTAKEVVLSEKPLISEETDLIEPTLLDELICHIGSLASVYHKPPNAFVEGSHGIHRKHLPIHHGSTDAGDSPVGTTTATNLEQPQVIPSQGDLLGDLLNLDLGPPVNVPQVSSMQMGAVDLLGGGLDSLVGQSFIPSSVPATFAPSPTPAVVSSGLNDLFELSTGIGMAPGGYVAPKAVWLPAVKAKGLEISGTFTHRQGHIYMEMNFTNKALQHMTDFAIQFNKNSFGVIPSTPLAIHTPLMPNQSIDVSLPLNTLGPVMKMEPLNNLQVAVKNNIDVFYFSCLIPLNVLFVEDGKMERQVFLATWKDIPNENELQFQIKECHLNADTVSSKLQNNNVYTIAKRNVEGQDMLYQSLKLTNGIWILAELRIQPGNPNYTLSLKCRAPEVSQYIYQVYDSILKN
Integrin beta-1 (Homo sapiens) + Integrin alpha-4 (Homo sapiens), sequence (P05556 whole entry, looked up): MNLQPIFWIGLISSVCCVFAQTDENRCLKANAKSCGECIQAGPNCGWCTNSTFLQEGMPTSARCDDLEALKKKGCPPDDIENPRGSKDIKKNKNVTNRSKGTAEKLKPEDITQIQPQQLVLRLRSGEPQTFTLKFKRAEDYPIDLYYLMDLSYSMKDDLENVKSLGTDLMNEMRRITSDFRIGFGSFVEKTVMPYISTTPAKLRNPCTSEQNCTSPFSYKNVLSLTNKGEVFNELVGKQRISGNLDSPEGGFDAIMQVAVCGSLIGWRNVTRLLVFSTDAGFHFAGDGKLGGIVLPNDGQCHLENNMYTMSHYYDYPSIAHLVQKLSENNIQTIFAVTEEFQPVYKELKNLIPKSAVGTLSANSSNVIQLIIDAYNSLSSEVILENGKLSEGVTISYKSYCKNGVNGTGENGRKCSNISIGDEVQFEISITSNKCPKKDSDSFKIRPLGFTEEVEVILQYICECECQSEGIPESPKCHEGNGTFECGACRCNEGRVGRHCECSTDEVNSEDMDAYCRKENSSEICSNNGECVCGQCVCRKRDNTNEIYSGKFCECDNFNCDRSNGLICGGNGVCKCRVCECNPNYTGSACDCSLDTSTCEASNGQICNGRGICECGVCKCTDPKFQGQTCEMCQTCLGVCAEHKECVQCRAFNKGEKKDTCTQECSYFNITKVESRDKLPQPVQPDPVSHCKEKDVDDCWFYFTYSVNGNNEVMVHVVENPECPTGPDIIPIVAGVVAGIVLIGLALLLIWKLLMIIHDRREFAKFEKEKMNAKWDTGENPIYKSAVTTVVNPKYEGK
Integrin beta-1 (Homo sapiens) + Integrin alpha-4 (Homo sapiens), sequence (P13612 whole entry, looked up): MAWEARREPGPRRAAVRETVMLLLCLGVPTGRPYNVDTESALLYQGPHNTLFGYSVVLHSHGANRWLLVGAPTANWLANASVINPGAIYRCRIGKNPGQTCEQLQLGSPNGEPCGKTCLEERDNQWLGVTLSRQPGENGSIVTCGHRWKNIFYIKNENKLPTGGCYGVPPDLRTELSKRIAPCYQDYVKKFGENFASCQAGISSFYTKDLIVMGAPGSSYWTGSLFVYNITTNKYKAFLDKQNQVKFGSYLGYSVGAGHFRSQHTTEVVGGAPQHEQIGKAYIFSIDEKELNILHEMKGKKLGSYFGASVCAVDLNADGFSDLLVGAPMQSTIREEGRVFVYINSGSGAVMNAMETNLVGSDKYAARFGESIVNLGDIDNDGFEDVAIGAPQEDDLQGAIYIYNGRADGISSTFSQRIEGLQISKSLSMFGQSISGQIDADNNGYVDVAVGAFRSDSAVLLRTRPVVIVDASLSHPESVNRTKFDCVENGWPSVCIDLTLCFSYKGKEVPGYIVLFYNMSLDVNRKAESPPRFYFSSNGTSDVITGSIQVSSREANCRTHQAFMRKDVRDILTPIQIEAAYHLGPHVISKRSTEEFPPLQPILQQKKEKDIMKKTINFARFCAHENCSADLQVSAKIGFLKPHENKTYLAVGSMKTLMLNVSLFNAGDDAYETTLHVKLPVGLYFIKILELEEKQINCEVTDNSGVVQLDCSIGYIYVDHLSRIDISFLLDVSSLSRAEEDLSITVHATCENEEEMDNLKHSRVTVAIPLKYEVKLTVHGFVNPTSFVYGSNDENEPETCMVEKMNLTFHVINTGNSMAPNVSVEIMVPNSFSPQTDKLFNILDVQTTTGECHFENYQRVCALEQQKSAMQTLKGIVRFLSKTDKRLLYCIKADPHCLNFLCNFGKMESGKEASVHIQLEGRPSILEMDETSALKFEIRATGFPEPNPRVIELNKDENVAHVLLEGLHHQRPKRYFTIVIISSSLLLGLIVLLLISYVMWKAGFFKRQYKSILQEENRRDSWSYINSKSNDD
Beta-2 adrenergic receptor (Homo sapiens), sequence (P07550 whole entry, looked up): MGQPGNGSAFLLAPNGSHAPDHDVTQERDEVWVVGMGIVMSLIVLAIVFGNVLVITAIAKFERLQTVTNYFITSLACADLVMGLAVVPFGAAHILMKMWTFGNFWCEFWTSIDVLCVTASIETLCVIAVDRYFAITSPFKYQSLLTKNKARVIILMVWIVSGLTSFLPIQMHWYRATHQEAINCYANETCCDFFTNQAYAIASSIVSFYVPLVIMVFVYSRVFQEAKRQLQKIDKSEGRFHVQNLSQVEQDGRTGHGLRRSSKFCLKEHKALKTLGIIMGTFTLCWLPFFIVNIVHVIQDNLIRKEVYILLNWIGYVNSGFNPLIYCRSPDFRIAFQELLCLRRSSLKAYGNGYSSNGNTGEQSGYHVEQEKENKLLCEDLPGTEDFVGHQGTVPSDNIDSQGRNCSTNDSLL

With `CN(C)CCCN1c2ccccc2CCc2ccccc21`, the percent of DMSO control GFP in [1] is 99% (inactive). For the same compound, the results for the GFP response vs DMSO in assay [2] and in assay [4] were 103% (inactive) and 90.7% (inactive), respectively. Besides, the percent response of DMSO control in assay [3] is 101% (inactive). Moreover, the GFP response, % of DMSO in assay [5] is 95.3% (inactive). The compound further gave a double positive events in assay [6] of 65.8%. Also, the vesicle binding response in assay [6] was 1060% (inactive). The inhibition in assay [7] was 12% (inactive); in assay [11] it was 4.55% (inactive); in assay [15] it was 3% (inactive). The superoxide response (% of plate) in [8] was 89.3% (inactive). Also, the aptamer binding inhibition in [9] is -2% (inactive). The response was 2.45% (inactive) in assay [10] and -0.62% (inactive) in assay [12]. Moreover, the binding (% of control) in assay [13] is 99.7% (inactive). The efflux inhibition (fraction of control) in [14] was -0.2 (inactive). Moreover, the differentiation response in [16] is 6.11% (inactive).

For `O=C(Nc1nc2ccccc2s1)c1ccc(F)cc1`, in [1], the percent of DMSO control GFP was 100% (inactive). The GFP response vs DMSO in [2] was 106% (inactive); in assay [4] it was 109% (inactive). Further, the percent response of DMSO control in assay [3] is 102% (inactive). Also, the GFP response, % of DMSO in assay [5] is 105% (inactive). In addition, in [6], the double positive events was 59.5%. For the same compound, the vesicle binding response in [6] was 297% (inactive). Besides, the values for the inhibition in [7], in assay [11] and in assay [15] were -4.52% (inactive), -2.74% (inactive) and 9% (inactive), respectively. Besides, the superoxide response (% of plate) in assay [8] is 103% (inactive). Further, the aptamer binding inhibition in assay [9] was 3% (inactive). The response in assay [10] is -12.7% (inactive); in assay [12] it was 4.11% (inactive). Moreover, the binding (% of control) in assay [13] was 101% (inactive). In addition, the efflux inhibition (fraction of control) in assay [14] is -0.13 (inactive). In addition, the differentiation response in assay [16] is -4% (inactive).

For `C[C@]12CC[C@@H]3c4ccc(O)cc4[C@@H](O)C[C@H]3[C@@H]1CC[C@@H]2O`, the percent of DMSO control GFP in [1] is 103% (inactive). Further, the results for the GFP response vs DMSO in assay [2] and in [4] were 101% (inactive) and 98% (inactive), respectively. In addition, the percent response of DMSO control in assay [3] is 108% (inactive). In addition, in assay [5], the GFP response, % of DMSO is 104% (inactive). Besides, in [6], the double positive events turned out to be 59.1%. Also, the vesicle binding response in [6] was 53.4% (inactive). The results for the inhibition in [7], in [11] and in [15] were 5.61% (inactive), -3.62% (inactive) and 11% (inactive), respectively. Further, the superoxide response (% of plate) in assay [8] is 106% (inactive). The aptamer binding inhibition in assay [9] is 26% (inactive). In addition, the response is -0.21% (inactive) in [10] and -0.11% (inactive) in assay [12]. The binding (% of control) in assay [13] was 102% (inactive). For the same compound, in assay [14], the efflux inhibition (fraction of control) is -0.29 (inactive). In addition, the differentiation response in assay [16] was -3.11% (inactive).

Regarding `CCC(C(=O)OCCN(CC)CC)c1ccccc1` (stereo not drawn), the percent of DMSO control GFP in assay [1] is 101% (inactive). Moreover, the GFP response vs DMSO is 101% (inactive) in assay [2] and 85.9% (inactive) in assay [4]. Moreover, the percent response of DMSO control in [3] was 98.2% (inactive). In addition, in assay [5], the GFP response, % of DMSO is 99.1% (inactive). For the same compound, the double positive events in [6] was 57.2%. For the same compound, the vesicle binding response in assay [6] is 33.7% (inactive). Besides, the values for the inhibition in assay [7], in [11] and in assay [15] were 2.55% (inactive), 19.7% (inactive) and 6% (inactive), respectively. For the same compound, the superoxide response (% of plate) in [8] was 97.2% (inactive). The aptamer binding inhibition in [9] is 5% (inactive). Moreover, the results for the response in assay [10] and in [12] were 8.98% (inactive) and -2.47% (inactive), respectively. For the same compound, the binding (% of control) in [13] is 98.8% (inactive). Besides, in assay [14], the efflux inhibition (fraction of control) was 0.26 (inactive). Besides, the differentiation response in assay [16] is 14.9% (inactive).
